Experiment [1] is described as follows: qHTS assay to test for compound auto fluorescence at 535 nm (green) in HEK293 cells (AID 720680).
Experiment [2] can be described thus: qHTS assay to test for compound auto fluorescence at 460 nm (blue) in HEK293 cell free culture (AID 720681). The method in brief:
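Compounds were added to cell-free DMEM with 10% FBS and fluorescence read directly. The blue channel used 405 nm excitation and 460 nm emission, with triamterene as the reference fluorophore.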
On the technique in general: qHTS replaces the single test concentration by a dilution series.

Experiment [3] in a line: qHTS assay to test for compound auto fluorescence at 590 nm (red) in HEK293 cell free culture (AID 720683). Note: potency is the fitted concentration of half-maximal effect. Summed up:
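Cell-free wells of DMEM with 10% FBS received compound, and intrinsic fluorescence was read at excitation/emission 540/590 nm. Values expressed as equivalence to Rose Bengal sodium.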

Experiment [4] can be described thus: qHTS assay to test for compound auto fluorescence at 590 nm (red) in HepG2 cell free culture (AID 720684). Note: potency is the fitted concentration of half-maximal effect. Summed up: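 Compound was pinned into wells holding MEM with 10% FBS and no cells, and red fluorescence was read at Ex/Em 540/590 nm. Signal is expressed as auto fluorescence equivalency relative to Rose Bengal sodium.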
A short description of experiment [5]: qHTS assay to test for compound auto fluorescence at 460 nm (blue) in HepG2 cell free culture (AID 720685). The method in brief:
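Compound (23 nL) or DMSO pinned into cell-free MEM with 10% FBS; blue fluorescence read at 405/460 nm excitation/emission, expressed as auto-fluorescence equivalency to triamterene.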

Experiment [6] is described as follows: qHTS assay to test for compound auto fluorescence at 535 nm (green) in HepG2 cell free culture (AID 720686).
Experiment [7] in a line: qHTS assay to test for compound auto fluorescence at 460 nm (blue) in HepG2 cells (AID 720687). Summed up: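 HepG2 cells in MEM with 10% FBS, attached overnight at 37 C, were exposed to compound or DMSO for 1 hr at 37 C, 5% CO2. Blue fluorescence was read at 405/460 nm, with triamterene as reference fluorophore.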
The nature of experiment [8]: qHTS assay to test for compound auto fluorescence at 535 nm (green) in HEK293 cell free culture (AID 720682). Summed up: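 Using fluorescein as calibrant, autofluorescence was quantified at 485/535 nm in cell-free DMEM containing 10% FBS after pintool addition of compound or vehicle.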
Experiment [9] concerns the target Glucocorticoid receptor (Homo sapiens) (UniProt P04150). Kind of experiment: qHTS assay to identify small molecule agonists of the glucocorticoid receptor (GR) signaling pathway (AID 720691; active = well fitted activation curve with a large enough effect in the signal ratio in the repeat runs, not every such curve was filed as active; the % refers to the signal ratio). The method in brief: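 qHTS in GR-bla HeLa cells: 4 h settling at 37 C/5% CO2, 18 h compound incubation at 37 C, 2 h LiveBLAzer B/G FRET substrate at room temperature, fluorescence intensity measured.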

The target is the same in experiment [10]. The experiment can be described thus: qHTS assay to identify small molecule antagonists of the glucocorticoid receptor (GR) signaling pathway (AID 720692; active = well fitted inhibition curve with a large enough effect in the signal ratio in the repeat runs, not every such curve was filed as active; the % refers to the signal ratio). Summed up: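 Inhibition of glucocorticoid signalling is measured in HeLa cells with a GRE-controlled beta-lactamase reporter; cells are co-treated with compound and 5 nM dexamethasone (final) for 18 h before FRET substrate readout.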

Values without a mark were called inactive. Inconclusive results are not listed. Activity calls are given as the source filed them. Unless noted, calls come from the whole dose curve; as a rule, active = well fitted curve in the direction sought with a large enough effect in the repeat runs; inconclusive = weak or mixed curves; inactive = flat fitted curve, though single readings scatter.
% is set by controls: 0 for no effect and ±100 for the full control effect; tags give direction and shape of the fitted curve or compound fluorescence and quenching.

Glucocorticoid receptor (Homo sapiens), sequence (P04150 whole entry, looked up): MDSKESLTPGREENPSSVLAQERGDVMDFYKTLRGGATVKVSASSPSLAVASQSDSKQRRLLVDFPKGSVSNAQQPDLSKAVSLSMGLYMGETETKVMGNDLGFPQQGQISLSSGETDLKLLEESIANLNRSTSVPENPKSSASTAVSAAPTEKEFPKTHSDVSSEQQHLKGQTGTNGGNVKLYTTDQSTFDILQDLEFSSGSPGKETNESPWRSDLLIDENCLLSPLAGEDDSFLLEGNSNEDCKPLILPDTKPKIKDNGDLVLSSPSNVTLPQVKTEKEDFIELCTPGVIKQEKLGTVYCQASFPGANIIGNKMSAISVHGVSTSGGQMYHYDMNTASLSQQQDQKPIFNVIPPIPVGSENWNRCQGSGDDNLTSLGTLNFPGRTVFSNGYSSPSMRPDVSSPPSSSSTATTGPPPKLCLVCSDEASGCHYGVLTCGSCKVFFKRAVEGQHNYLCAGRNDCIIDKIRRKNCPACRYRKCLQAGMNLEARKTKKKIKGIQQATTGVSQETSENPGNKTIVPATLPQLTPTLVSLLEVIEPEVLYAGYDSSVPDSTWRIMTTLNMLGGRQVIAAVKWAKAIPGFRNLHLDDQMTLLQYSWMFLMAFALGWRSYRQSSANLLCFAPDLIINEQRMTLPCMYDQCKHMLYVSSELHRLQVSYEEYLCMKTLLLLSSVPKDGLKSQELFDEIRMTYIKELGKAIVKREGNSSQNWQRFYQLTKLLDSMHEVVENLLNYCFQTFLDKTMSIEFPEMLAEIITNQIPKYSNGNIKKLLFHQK

`c1ccsc1`: the Potency result in experiment [1], in experiment [2], in experiment [3], in experiment [4], in experiment [5] and in experiment [6] was “inactive” in each case. In addition, in experiment [7], the Potency entry was “inactive”.

As for `CCCCCCCCCCCC(=O)OCC(C)OC(=O)CCCCC(=O)O` (stereo unspecified), the Potency entry in experiment [1], in [2], in experiment [8], in experiment [3], in experiment [5] and in experiment [6] was “inactive” each time. Also, the Potency result in [7] and in experiment [9] was “inactive” throughout.

In the case of `Cc1cc(-n2nc3ccc(Cl)cc3n2)c(O)c(C(C)(C)C)c1`, the Potency result in experiment [1], in experiment [2], in experiment [8], in experiment [3], in experiment [5] and in experiment [6] was “inactive” in each case. In addition, the Potency result in experiment [9] and in [10] was “inactive” each time.

On to `CCC(CC)(CC(=O)Nc1cccc(/C=C/c2nc(C3CCC3)cs2)c1)C(=O)O`, for which the Potency result in experiment [1], in [2], in experiment [8], in experiment [3], in experiment [5] and in experiment [6] was “inactive” in each case. Further, the Potency result in [7] is “inactive”.

In the case of `CCc1oc2ccccc2c1C(=O)c1cc(I)c(O)c(I)c1`, the Potency entry in experiment [1], in experiment [2], in experiment [8], in experiment [3], in experiment [5] and in [6] was “inactive” each time. In addition, the Potency result in experiment [7] is “inactive”.

As for `COC(=O)c1ccccc1C`, the Potency result in [1], in [2], in experiment [8], in [3], in experiment [5] and in experiment [6] was “inactive” in each case. The Potency result in [7], in experiment [9] and in [10] was “inactive” each time.

For `O=C(Oc1ccccc1)Oc1ccccc1`, the Potency result in experiment [1], in [2], in experiment [3], in [4], in experiment [5] and in experiment [6] was “inactive” in each case.

For the compound `Nc1ccc(C(=O)O)c(O)c1`, the Potency entry in [1], in experiment [2], in experiment [8], in experiment [3], in experiment [5] and in experiment [6] was “inactive” throughout. In addition, the Potency result in [7], in [9] and in experiment [10] was “inactive” throughout.

For the compound `Cc1ccc(O)c(O)c1`, the Potency entry in experiment [1], in experiment [2], in [8], in [3], in experiment [5] and in [6] was “inactive” in each case. Further, in [7], the Potency entry is “inactive”.

Take `COCCOc1cc2cc(C(=O)NC3CCN(C(C)C)CC3)n(CC(=O)Nc3ccc(Cl)cn3)c2cn1`: the Potency entry in experiment [1], in experiment [2], in [8], in [3], in experiment [5] and in experiment [6] was “inactive” each time. In addition, the Potency entry in experiment [7], in [9] and in experiment [10] was “inactive” throughout.

`Nc1ccc(NCCO)c([N+](=O)[O-])c1`: the Potency entry in [1], in [2], in experiment [8], in [3], in experiment [5] and in [6] was “inactive” each time. Moreover, the Potency result in [7], in experiment [9] and in experiment [10] was “inactive” throughout.

For the compound `CC(C)(c1cc(Br)c(OCC(Br)CBr)c(Br)c1)c1cc(Br)c(OCC(Br)CBr)c(Br)c1` (stereo unspecified), the Potency result in experiment [1], in [2], in experiment [8], in [3], in experiment [5] and in experiment [6] was “inactive” in each case. Also, the Potency entry in experiment [7], in experiment [9] and in experiment [10] was “inactive” in each case.

Regarding `COc1cc(C)ccc1O`, the Potency entry in experiment [1], in [2], in experiment [8], in [3], in experiment [5] and in [6] was “inactive” in each case. The Potency entry in experiment [7] and in [9] was “inactive” each time.

For `O=C1CCc2cc(OCCCCc3nnnn3C3CCCCC3)ccc2N1`, the Potency entry in [1], in [2], in [8], in experiment [3], in [5] and in [6] was “inactive” in each case. For the same compound, the Potency result in experiment [7] and in experiment [9] was “inactive” throughout.

Consider `C#C[C@]1(O)CC[C@H]2[C@@H]3[C@H](C)CC4=C(CCC(=O)C4)[C@H]3CC[C@@]21C`, for which the Potency result in [1], in [2], in [3], in experiment [4], in experiment [5] and in experiment [6] was “inactive” throughout. Besides, in experiment [7], the Potency entry was “inactive”.

`CCCCN(CCCC)CC(O)c1cc(Cl)cc2c1-c1ccc(Cl)cc1/C2=C/c1ccc(Cl)cc1` (stereo unspecified): the Potency result in [1], in experiment [2], in [8], in experiment [3], in [5] and in experiment [6] was “inactive” throughout. For the same compound, the Potency entry in [7] and in experiment [9] was “inactive” each time.

As for `CCCC1CCC(=O)CC1`, the Potency result in experiment [1], in experiment [2], in experiment [8], in [3], in [5] and in experiment [6] was “inactive” in each case. The Potency result in experiment [7], in experiment [9] and in [10] was “inactive” each time.

As for `C=C(CC)C(=O)c1ccc(OCC(=O)O)c(Cl)c1Cl`, the Potency entry in [1], in [2], in [3], in experiment [4], in experiment [5] and in [6] was “inactive” in each case. The Potency entry in experiment [9] was “inactive”.

Take `CCN(CC)c1ccc2c(-c3ccc(S(=O)(=O)O)cc3S(=O)(=O)[O-])c3ccc(=[N+](CC)CC)cc-3oc2c1`: the Potency entry in experiment [1], in experiment [2], in experiment [5], in [6], in [9] and in experiment [10] was “inactive” throughout. In addition, the Potency is 794 nM [fluorescent] (active) in [3] and 355 nM [fluorescent] (active) in experiment [4].

On to `Cc1cc(-c2ccc(N=Nc3cc(S(=O)(=O)O)c4ccccc4c3N)c(C)c2)ccc1N=Nc1cc(S(=O)(=O)O)c2ccccc2c1N`, for which the Potency entry in experiment [1], in experiment [2], in experiment [3], in experiment [5], in [6] and in experiment [7] was “inactive” each time. Besides, the Potency result in [9] was “inactive”.

In the case of `OCCN1CCN(CCCN2c3ccccc3Sc3ccc(C(F)(F)F)cc32)CC1`, the Potency entry in experiment [1], in experiment [2], in experiment [3], in experiment [5], in experiment [6] and in experiment [7] was “inactive” each time. Also, the Potency result in experiment [9] is “inactive”.

With `COc1cc2nc(N3CCN(C(=O)c4ccco4)CC3)nc(N)c2cc1OC`, the Potency result in [1], in experiment [2], in [3], in [4], in experiment [5] and in experiment [6] was “inactive” each time. Besides, the Potency result in [7] and in experiment [9] was “inactive” each time.

Consider `C=CCn1c(=O)n(CC=C)c(=O)n(CC=C)c1=O`, for which the Potency result in experiment [1], in experiment [2], in [3], in [4], in experiment [5] and in experiment [6] was “inactive” each time. The Potency entry in [7] and in [9] was “inactive” each time.

In the case of `O=C(O)O`, the fluorescence, % of fluorescein in experiment [1] is -0.0067% [at 3.72 µM]. Besides, the fluorescence, % of fluorescent control is 0.0957% [at 3.72 µM] in experiment [2], -0.0236% [at 3.72 µM] in experiment [3], 0.0077% [at 3.72 µM] in experiment [5] and -0.0691% [at 3.72 µM] in experiment [7]. Besides, in [4], the fluorescence, % of Rose Bengal is 0.0094% [at 3.72 µM]. In addition, the fluorescence, % of fluorescein control in [6] is 0.0195% [at 3.72 µM]. Further, the activation in experiment [9] is -0.133% [at 6.9 µM]. Also, the activity change, negative = inhibition in experiment [10] is -1.88% [at 7.04 µM].

For `c1ccc(SSc2ccccc2)cc1`, the Potency result in [1], in [2], in experiment [3], in [4], in experiment [5] and in [6] was “inactive” in each case. Also, the Potency result in experiment [7] and in experiment [9] was “inactive” each time.

For the compound `O=[N+]([O-])c1ccc(F)c(Cl)c1`, the Potency entry in [1], in [2], in experiment [3], in experiment [4], in [5] and in experiment [6] was “inactive” throughout. The Potency entry in experiment [7], in experiment [9] and in experiment [10] was “inactive” in each case.

The values are drawn from PubChem BioAssay (Tox21).
